Assay outcomes from PubChem.
Compounds with a hit are over-represented: about 3.4% of the library has one in this group of screens.
FBW7 act = human FBW7 E3 ligase activation, primary screen. AlphaScreen FBW7–phospho-cyclin E peptide binding, activator screen. normalized activity (activation), % at 26.1 µM. 0.13% of 650,000 active. AID 1259310; in the data active = normalized activity above about 1.9%;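 also: purified mutant Fbw7 with reduced substrate affinity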
MITF inh = inhibitors of human MITF; AlphaScreen MITF homodimerization, bead proximity signal; 0.91% of 650,000 active; inhibition, % at 2.6 µM; O75030; in the data active = inhibition above about 50%;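 also: 0% = vehicle wells with protein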
Target sequence (O75030 whole entry, looked up): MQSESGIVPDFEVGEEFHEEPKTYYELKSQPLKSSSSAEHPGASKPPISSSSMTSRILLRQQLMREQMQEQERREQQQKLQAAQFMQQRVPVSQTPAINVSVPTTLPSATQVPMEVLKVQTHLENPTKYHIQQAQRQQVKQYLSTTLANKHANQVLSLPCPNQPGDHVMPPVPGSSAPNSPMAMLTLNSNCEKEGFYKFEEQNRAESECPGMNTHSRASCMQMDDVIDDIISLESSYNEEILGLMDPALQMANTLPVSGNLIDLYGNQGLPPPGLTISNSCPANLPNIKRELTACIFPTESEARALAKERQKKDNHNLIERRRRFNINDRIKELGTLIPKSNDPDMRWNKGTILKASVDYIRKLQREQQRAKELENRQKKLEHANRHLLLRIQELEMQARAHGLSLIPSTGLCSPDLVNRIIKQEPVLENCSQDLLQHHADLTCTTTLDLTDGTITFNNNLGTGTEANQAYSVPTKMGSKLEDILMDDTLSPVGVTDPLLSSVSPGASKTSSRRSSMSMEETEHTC
GPR151 activ = human GPR151 activation | Q8TDV0 | PathHunter beta-arrestin GPR151 cells, luminescence | activation, % at 11.2 µM | 1% of 650,000 active | AID 1508602; in the data active = activation above about 4.9%;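 also: 0% = median of compound wells and 100% = cells with positive control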
TEAD-YAP inh = TEAD-YAP interaction inhibition. 1.4% of 640,000 active. HEK-TIYL cells, TEAD-Gal4/YAP UAS-luciferase luminescence. inhibition, % at 9.12 µM. AID 1259422; in the data active = inhibition above about 32%;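 also: 0% = median of test compound wells and 100% = reference inhibitor wells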
MITF inh conf = confirmation of human MITF inhibitors; 16% of 4,700 active; inhibition, % at 2.6 µM; AlphaScreen MITF homodimerization, biotin/His-MITF beads; shares compounds with MITF inh;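 active = inhibition above a cutoff derived from the DMSO control wells, cut at about 28% in these data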;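 also: 0% = MITF dimer wells with DMSO only; inhibitors lower the bead chemiluminescence by keeping MITF from dimerizing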
AlphaScreen intf2 = optically interferes with AlphaScreen signal; shares compounds with MITF inh; LysRS AlphaScreen counterscreen, signal interference, triplicate; inhibition, % at 2.6 µM; AID 1259376; 7.6% of 4,700 active;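 active = inhibition above a cutoff derived from the DMSO control wells, cut at about 30% in these data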
The depositor's hits bear a star; . = no result given.

SMILES | FBW7 act | MITF inh | GPR151 activ | TEAD-YAP inh | MITF inh conf | AlphaScreen intf2
Oc1ccc(-c2ncccn2)cc1CN1CCN(c2ccccc2F)CC1 | 0 | 7 | 1 | 1 | . | .
O=C(N/N=C/c1ccccc1O)c1ccccn1 | 0 | -39 | -1 | -55 | . | .
CN1CCN(C2CCN(C(=O)c3ccc(-c4ccccc4)cc3)CC2)CC1 | 0 | 69* | 0 | -4 | -1 | 0
Nc1ccc(C(=O)NCc2ccc(Cl)cc2)cc1[N+](=O)[O-] | 0 | 15 | -3 | 3 | . | .
O=C(Cn1ccccc1=S)c1ccccc1 | 0 | 63* | -1 | 8 | 6 | 10
O=C(Nc1cc(C(F)(F)F)ccc1Cl)c1nn2c(C(F)(F)F)cc(-c3ccccc3)nc2c1Cl | 0 | 65* | -1 | -1 | -1 | -1
O=C(c1cnn(-c2ccccc2)c1-n1cccc1)N1CCC(C(=O)N2CCCC2)CC1 | 0 | 10 | -1 | -3 | . | .
COc1ccc(-c2cc3ccccc3n2CC(O)CNCc2ccco2)cc1 (stereo not given) | 1 | 71* | -1 | -12 | 2 | 2
O=C1CCCN1C(=O)CN1CCCCC1 | 0 | 52* | -1 | 6 | 14 | 13
COc1ccc(OC)c(NC(=O)CCc2nnc3ccc(N4CCCCC4)nn23)c1 | 0 | 4 | 2 | 2 | . | .
O=S(=O)(c1ccc(F)cc1)N1CCN(Cc2cccc3ccccc23)CC1 | 1 | 82* | 0 | -16 | 10 | 9
COc1ccc(CN2CCN(C3CCC(C)CC3)CC2)cc1 (stereo not given) | 0 | 73* | -1 | 1 | -4 | -8
CCN(CC)S(=O)(=O)c1ccc2[nH]c3nc(SCC(=O)NCc4cccs4)nnc3c2c1 | 0 | 7 | -1 | -10 | . | .
Clc1ccc(OCCN2CCCC2)c2ccccc12 | 0 | 53* | 2 | -7 | -9 | -5
CC(C)NC(=O)[C@@H]1C[C@H](NC2CCN(C)CC2)CN1Cc1cccc(Cl)c1 | 0 | 2 | 0 | 1 | . | .
Cc1ccc(C(c2ccc(C)o2)c2ccccc2N)o1 | 0 | 67* | 1 | 0 | 3 | 6
COc1ccc(-c2ccc(SCc3ccncc3)nn2)cc1 | 1 | 16 | -1 | -5 | . | .
O=[N+]([O-])c1ccc(N=Cc2cccs2)cc1 | 0 | 1 | 0 | 2 | . | .
CC(=O)c1ccc(N2CCN(Cc3ccc(C)s3)CC2)cc1 | 0 | 36 | 1 | -1 | . | .
CCN(CC(=O)Nc1cc(F)ccc1F)CC(=O)NC(C)C | 0 | 63* | -1 | -5 | 8 | -2
Cc1ccc(CN2CCN(C3CCCCCC3)CC2)cc1 | 0 | 69* | -1 | 3 | 11 | 23
O=C(c1ccccc1F)N1CCN(Cc2ccc(Cl)cc2)CC1 | 0 | 56* | -2 | 18 | 13 | 11
CCOc1ccc(NC(=O)CSc2nnc(Cc3ccc(OC)cc3)n2CC)cc1 | 0 | 0 | 0 | 13 | . | .
CCS(=O)(=O)N1CCc2ccc(NS(=O)(=O)Cc3ccccc3F)cc2C1 | 1 | 75* | 0 | 17 | -3 | 4
COc1ccc2nc(NCCNC(=O)c3cc(OC)c(OC)c(OC)c3)c(C#N)cc2c1 | 1 | 15 | -1 | -1 | . | .
SMILES | FBW7 act | MITF inh | GPR151 activ | TEAD-YAP inh | MITF inh conf | AlphaScreen intf2
COc1cc(C(=O)Nc2cccc(-n3c(C)nc4ccccc4c3=O)c2)cc(OC)c1OC | 0 | 23 | -2 | -1 | . | .
O=[N+]([O-])c1ccc(C(Nc2nccs2)c2ccc3cccnc3c2O)cc1 (stereo not given) | -2 | 18 | -1 | 27 | . | .
O=[N+]([O-])c1ccc(CN2CCN(Cc3ccncc3)CC2)cc1 | 0 | 65* | -1 | 7 | 10 | 15
N#Cc1ccc(OCC(O)CN2CCN(CCOc3ccccc3)CC2)cc1 (stereo not given) | 0 | 81* | -1 | -3 | 2 | 9
CN(C)c1ccc(CNC(=O)CN2C(=O)CCc3ccccc32)cc1 | 0 | 9 | 0 | 5 | . | .
O=C1CCCN1CCP(=O)(O)CN1CCOCC1 | 0 | 16 | 1 | 12 | . | .
COC(=O)c1ccc(NC(=O)CN2CCN(Cc3nc4ccccc4n3C)CC2)cc1 | 0 | 70* | 0 | 2 | 3 | 20
Cc1ccc(C2CC(c3cccs3)=NN2C(=O)CSc2nnc(CNC(=O)COc3ccccc3)n2-c2cccc(C)c2C)cc1 (stereo not given) | 0 | -10 | -1 | -1 | . | .
O=C(Nc1cnn(CC(=O)N(CC2CCC2)CC2CCCO2)c1)c1ccccc1F (stereo not given) | 0 | 7 | 1 | 2 | . | .
COc1ccc(N2CC(CNC(=O)Cc3ccc(F)cc3)CC2=O)cc1 (stereo not given) | 0 | 55* | -1 | 4 | -16 | -3
C=CCc1cc(C)ccc1OCCCN1CCCC1 | 0 | 55* | 0 | 13 | 0 | 9
O=C(Nc1ccc(C23CC4CC(CC(C4)C2)C3)cc1)c1cc([N+](=O)[O-])ccc1Cl | 0 | 12 | 0 | 30 | . | .
CCCCCSc1nnc2c(n1)OC(c1ccc(OC)c(O)c1)Nc1ccccc1-2 (stereo not given) | 0 | 4 | -1 | -13 | . | .
COc1ccc(S(=O)(=O)N2CCN(Cc3ccccc3F)CC2)cc1 | 0 | 7 | 1 | 5 | . | .
CCOc1ccccc1OCCN1CCCC1 | 1 | 75* | 0 | 7 | -12 | -9
CC(C)OCCCNCc1cc2ccccc2nc1Cl | 0 | 56* | -1 | 6 | 12 | 7
COc1cccc(C(=O)N[C@H]2C[C@H]3C(=O)N[C@H](Cc4ccccc4)C(=O)N3C2)c1 | 0 | 11 | 2 | 3 | . | .
COc1ccc(OC)c(/C=C2\SC(=Nc3ccccc3Cl)NC2=O)c1 | 0 | 15 | -2 | -8 | . | .
CC(=O)NNC(=S)NC(=O)c1ccc(Br)cc1 | 0 | 6 | 1 | -7 | . | .
CCOC(=O)c1ccc(NC(=O)CSc2nc3ccsc3c(=O)n2Cc2ccccc2F)cc1 | 0 | -3 | 2 | -2 | . | .
O=C(NC1CCCCCC1)c1ccc(N2CCCC2=O)cc1 | 0 | 7 | -3 | -22 | . | .
COc1ccccc1N1CCN(C(=O)c2ccc3c(c2)C(=O)N(c2ccccn2)C3=O)CC1 | 0 | 68* | -1 | 1 | -7 | -4
CCOc1ccc(S(=O)(=O)Nc2ccc3oc4c(c3c2)CC(C(C)(C)C)CC4)cc1 (stereo not given) | 1 | -2 | 2 | 3 | . | .
CC(=O)c1ccc2c(c1)CC(c1nc3ncc(-c4ccnc(N)n4)cc3[nH]1)CO2 (stereo not given) | 1 | 51* | 2 | 11 | 23 | -12
Clc1ccc(OCCCCn2ccnc2)cc1Cl | 0 | 55* | -2 | -1 | 13 | 17
COc1cc(C(=O)N2CCN(C3CCCC3)CC2)cc(OC)c1OC | 0 | -1 | 1 | 1 | . | .
O=C([C@H](O)[C@@H](O)C(=O)N1CCCN(S(=O)(=O)c2cccc3cnccc23)CC1)N1CCOCC1 | 0 | -4 | 4 | 13 | . | .
CCOc1cc(CN2CCN(Cc3cccc(OC)c3)CC2)ccc1OC | 0 | 24 | 0 | 0 | . | .
